Only some compounds are listed: those with a hit (about 2.6% of all), similar ones and a draw of the others.
KLF5 inhibitor = KLF5 expression inhibitors, primary screen, DLD-1 cells, luminescence. actives 0.23% (n = 290,000). AID 1700, 2009. DLD-1 KLF5 promoter-luciferase reporter. inhibition, % at 5 µM;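 active = inhibition above a per-plate limit of that plate's mean compound inhibition plus 3 SD, cut at about 60% in these data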;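 also: higher means less KLF5 promoter-driven luciferase light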
Ba/F3 V617F tox = reduced viability of JAK2V617F-dependent Ba/F3 cells, primary screen, JAK2V617F inhibitor project, cell-based, Ba/F3 EpoR-JAK2V617F, luminescence; AID 1446, 2008; ATP luminescence; inhibition, % at 5.6 µM; actives 1.1% (n = 220,000);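 active = inhibition above the campaign mean plus 3 SD over all tested compounds, cut at about 24% in these data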;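 also: cytokine-independent growth of Ba/F3 cells driven by EpoR plus mutant JAK2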
IEC-6 cytotox = cytotoxicity in IEC-6 intestinal epithelial cells, primary screen, cytotoxicity control for KLF5 inhibitor project, cell-based, luminescence | actives 0.78% (n = 290,000) | IEC-6 cytotoxicity, luminescence viability | inhibition, % at 5 µM
GPR7 antagonist = GPR7 receptor antagonists, primary screen, cell-based, fluorescence, single concentration; inhibition, % at 4.4 µM; Neuropeptides B/W receptor type 1 (Homo sapiens), P48145; GPR7-expressing cells, fluorescence antagonist assay; actives 1.1% (n = 290,000); AID 1861, 2009; in the data active = inhibition above about 16%, passing the limit was not always enough;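 also: cells stimulated with the agonist NPW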
Target sequence (P48145 whole entry, looked up): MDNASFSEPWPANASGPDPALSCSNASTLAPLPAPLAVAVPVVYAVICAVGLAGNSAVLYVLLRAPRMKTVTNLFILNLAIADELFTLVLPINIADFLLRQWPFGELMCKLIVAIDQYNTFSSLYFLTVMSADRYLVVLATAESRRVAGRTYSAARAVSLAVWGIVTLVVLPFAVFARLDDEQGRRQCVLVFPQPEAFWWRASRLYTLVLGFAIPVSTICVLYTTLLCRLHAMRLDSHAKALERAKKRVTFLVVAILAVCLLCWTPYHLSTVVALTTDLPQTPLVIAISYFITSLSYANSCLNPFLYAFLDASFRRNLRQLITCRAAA
DNA FID counter = compounds displacing fluorescent DNA intercalator, primary screen, artefact control for HCV NS3 helicase inhibitor project, biochemical, FID fluorescence; DNA fluorescent intercalator displacement; inhibition, % at 7.9 µM; actives 0.17% (n = 290,000); AID 1845, 2009; in the data active = inhibition above about 37%;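 also: higher means more ethidium bromide displaced from hairpin DNA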
BaF3 parental = parental Ba/F3 cell viability inhibition, counter-screen for JAK2V617F inhibitor project, murine pro-B, CellTiter-Glo luminescence. CellTiter-Glo ATP luminescence. inhibition, % at 5.6 µM. actives 1.1% (n = 220,000). AID 1486, 2009;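 active = inhibition above a per-campaign cutoff, the mean inhibition of all tested compounds plus 3 SD, cut at about 27% in these data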
IEC-6 tox confirm = cytotoxic compounds in IEC-6 epithelial cells, confirmation, cytotoxicity control, cell-based, luminescence | inhibition, % at 5 µM | actives 63% (n = 1,900) | shares compounds with IEC-6 cytotox | AID 1907, 2009 | IEC-6 rat intestinal epithelial viability
Of the large screens only hits and unclear results are named; the others gave an inactive call (follow-up assays come after a bar, where shown). Rule as the data show it, unless noted: active = inhibition above about 22%; inactive = the rest.

Cc1ccccc1NC(=O)CSc1nc2ccccc2o1	none
CCc1nc(N)nc(N)c1-c1ccc(Cl)cc1	Ba/F3 V617F tox 97, IEC-6 cytotox 49, BaF3 parental 97 | IEC-6 tox confirm 36
Cc1cc(-c2ccc(S(=O)(=O)N(C)c3ccc(C)c(C)c3)s2)on1	IEC-6 cytotox 52.8 (no result: Ba/F3 V617F tox, BaF3 parental) | IEC-6 tox confirm 42.2
COc1ccccc1Nc1c2ccccc2nc2ccccc12	IEC-6 cytotox 28 (no result: Ba/F3 V617F tox, BaF3 parental) | IEC-6 tox confirm inactive
CN1c2ccccc2C(C)(C)C12C=Nc1c(cc(N3CCOCC3)c3ccccc13)O2 (configuration not stated)	none
Cn1ncc2c(O/N=C(\N)c3ccc(C(C)(C)C)cc3)ncnc21	Ba/F3 V617F tox 75, IEC-6 cytotox 93, BaF3 parental 36 | IEC-6 tox confirm inactive
CC(C)OC(=O)c1ccc2nc3ccccc3nc2c1	IEC-6 cytotox 24.2 (no result: Ba/F3 V617F tox, BaF3 parental) | IEC-6 tox confirm inactive
CCn1c2c(c3cc(OCC(C)C)ccc31)CCCC2=O	none
CC[n+]1c(C=C2C=C(C)OC(C)=C2)sc2ccccc21	Ba/F3 V617F tox 100, IEC-6 cytotox 25, BaF3 parental 91 | IEC-6 tox confirm 27
O=C(Nc1nncs1)c1cc2c(s1)CCC2	none
O=C(NCCc1csc(-c2cccnc2)n1)c1ccc(Br)o1	none
COC(=O)c1sccc1NC(=O)c1ccc(Br)o1	none
CN1CCc2c(sc(NC(=O)c3ccc([N+](=O)[O-])o3)c2C(N)=O)C1	IEC-6 cytotox 101 (no result: Ba/F3 V617F tox, BaF3 parental) | IEC-6 tox confirm 88
O=C(Cc1ccccc1)NCc1ccc(-n2cccc2)cc1	none
NC(=O)c1c(NC(=O)c2ccc([N+](=O)[O-])o2)sc2c1CCCC2	IEC-6 cytotox 100 (no result: Ba/F3 V617F tox, BaF3 parental) | IEC-6 tox confirm 39
Cc1ccc(SCCNC(=S)Nc2cc(C)ccc2C)cc1	none
CCCn1c(N)c(N(CCOC)C(=O)c2cc(S(=O)(=O)N3CCCCCC3)ccc2OC)c(=O)[nH]c1=O	none (no result: Ba/F3 V617F tox, BaF3 parental)
O=C(Nc1ccc(N2CCCC2)c(Cl)c1)c1ccco1	none
O=C(Nc1ccc(N2CCCCC2)cc1)c1ccc([N+](=O)[O-])o1	IEC-6 cytotox 80.3 (no result: Ba/F3 V617F tox, BaF3 parental) | IEC-6 tox confirm inactive
O=C1C(Cl)=C(NCc2cccnc2)C(=O)c2ccccc21	IEC-6 cytotox 99.3 (no result: Ba/F3 V617F tox, BaF3 parental) | IEC-6 tox confirm 57.0
COCCNC(=S)N/N=C(\C)c1ccc(Cl)c(Cl)c1	none
CN1CCN(c2ccc(NC(=O)c3ccc(-c4ccc(Br)cc4)o3)cc2)CC1	IEC-6 cytotox 25.4, DNA FID counter 42.9 | IEC-6 tox confirm inactive
Cc1nc(N2CCCCC2C)c2c(C)c(C(=O)Nc3ccccc3C(F)(F)F)sc2n1 (configuration not stated)	none
CC1=C(Nc2ccc(C(=O)O)cc2)C(=O)c2ccccc2C1=O	none (no result: Ba/F3 V617F tox, BaF3 parental)
Cc1ccnc(NS(=O)(=O)c2ccc(Oc3ccccc3)cc2)c1	none
CC(=O)Nc1nc(-c2ccccc2)nc(C)c1C(C)=O	none
O=C(COc1ccccc1-c1ccccc1)NN=C1CCCC1	IEC-6 cytotox 53 | IEC-6 tox confirm inactive
CC(=O)NC(c1ccccc1)c1nc2ccccc2[nH]1 (configuration not stated)	none
O=c1[nH]c(/C=C/c2ccccc2F)nc2ccccc12	IEC-6 cytotox 79 (no result: Ba/F3 V617F tox, BaF3 parental) | IEC-6 tox confirm 63
N#CCCN1CCN(S(=O)(=O)c2ccc(S(=O)(=O)N3CCCCCC3)cc2)CC1	none
CCn1cc(C(=O)NC(C)C23CC4CC(CC(C4)C2)C3)cn1 (configuration not stated)	none
CCOc1ccc(NC(=O)c2cccc3ccccc23)cc1	IEC-6 cytotox 22.5 (no result: Ba/F3 V617F tox, BaF3 parental) | IEC-6 tox confirm inactive
Cc1ccc2ccc3ccc(C)nc3c2n1	IEC-6 cytotox 91 (no result: Ba/F3 V617F tox, BaF3 parental) | IEC-6 tox confirm 37
CC(C)NC1=C(Cl)C(=O)c2ccccc2C1=O	IEC-6 cytotox 44.3 | IEC-6 tox confirm inactive
CC(=O)NC1=C(Nc2ccc(N(C)C)cc2)C(=O)c2ccccc2C1=O	IEC-6 cytotox 67 (no result: Ba/F3 V617F tox, BaF3 parental) | IEC-6 tox confirm 41
CCOc1ccc(C(C)NC(=S)NCc2ccc(F)cc2)cc1 (configuration not stated)	none (no result: Ba/F3 V617F tox, BaF3 parental)
CCN(CC)C(=O)C1CCCN(C(=O)Nc2ccc3nsnc3c2)C1 (configuration not stated)	none
O=C(c1sc2ccccc2c1Cl)N(Cc1ccccc1Cl)C1CCS(=O)(=O)C1 (configuration not stated)	none
Cn1c(SCC(=O)Nc2sccc2C#N)nnc1-c1ccccc1	none
Cc1ccc2[nH]c3c(N4CCN(Cc5ccc6c(c5)OCO6)CC4)ncnc3c2c1	none
COc1ccc(-n2cccc2/C=C2/NC(=O)N(c3cccc(Cl)c3)C2=O)cc1	none
O=C(Nc1nc2c(s1)CCCC2)c1cccc(S(=O)(=O)N2CCCc3ccccc32)c1	none
Nn1cnnc1N/N=C/c1ccc(Cl)c([N+](=O)[O-])c1	IEC-6 cytotox 51.5 | IEC-6 tox confirm inactive
COc1ccccc1CNC(=O)CCC(=O)Nc1nnc(C)s1	none
O=C(Nc1ccc(Cl)c(Cl)c1)Nc1cc(C(=O)N2CCOCC2)ccc1N1CCCCC1	none
O=[N+]([O-])c1ccc(N=Nc2ncc[nH]2)cc1	IEC-6 cytotox 81 (no result: Ba/F3 V617F tox, BaF3 parental) | IEC-6 tox confirm inactive
c1cnn(-c2cncc(-n3cccn3)n2)c1	none
CN(C)c1cccc(/C=C(\C#N)c2ccccc2)c1	Ba/F3 V617F tox 81, IEC-6 cytotox 77, BaF3 parental 76 | IEC-6 tox confirm 56
O=C(Cc1ccc(-n2cccc2)cc1)NCc1ccccc1Cl	IEC-6 cytotox 29 | IEC-6 tox confirm 32
CC(C)(C)c1ccc(-c2cn(-c3ccc(Br)cc3)c3[n+]2CCCS3)cc1	Ba/F3 V617F tox 100, IEC-6 cytotox 50, GPR7 antagonist 56, BaF3 parental 84 | IEC-6 tox confirm 51
COC(=O)COc1ccc(NC(=O)C(c2ccccc2)c2ccccc2)cc1	IEC-6 cytotox 25 (no result: Ba/F3 V617F tox, BaF3 parental) | IEC-6 tox confirm inactive
Cc1ccc(NC(=O)N2CCCC2C(=O)NCc2ccccc2Cl)cc1 (configuration not stated)	none (no result: Ba/F3 V617F tox, BaF3 parental)
Cc1cc(NCc2ccccc2)c2ccccc2n1	none (no result: Ba/F3 V617F tox, BaF3 parental)
O=C(Nc1ccc(N2CCN(Cc3ccccc3F)CC2)cc1)c1ccc([N+](=O)[O-])o1	IEC-6 cytotox 71.8 (no result: Ba/F3 V617F tox, BaF3 parental) | IEC-6 tox confirm 32.5
CC(C)(C)C(=O)N1CCN(c2ccc(NC(=O)c3ccc([N+](=O)[O-])o3)cc2)CC1	IEC-6 cytotox 100.9 (no result: Ba/F3 V617F tox, BaF3 parental) | IEC-6 tox confirm 58.5
O=C(Nc1ccc(Cl)cn1)c1cccc2ccccc12	IEC-6 cytotox 43.8 (no result: Ba/F3 V617F tox, BaF3 parental) | IEC-6 tox confirm 24.8
O=C(CCCN1Cc2ccccc2C1)c1ccc(F)cc1	none
